Source: PubChem BioAssay AID1053143 (Broad Institute, 2014)
The whole screen tested about 3,400 compounds, of which about 120 (3.5%) were called active. The rule behind the calls is not given here. Only a sample is shown. Potency and affinity values are given separately.

test: HepG2 cell cytotoxicity, dose response, cytotoxicity control, ATP luminescence, cherry-pick, activator set 2 (AID 1053143); settings: HepG2 viability, CellTiter-Glo ATP luminescence, 72 h; series mostly up to 26 µM; activity change, negative = cytotoxicity: at the top concentration

Row | SMILES | activity change, negative = cytotoxicity
1 | CCCC(=O)Nc1ccc(C#Cc2ccccc2)cc1 | -0.469% (inactive)
2 | O=C(NC(=O)c1ccccc1)Nc1ccccc1 | 1.49% (inactive)
3 | Cc1ccc(NC(=O)c2ccc(OC(=O)c3cc4ccccc4o3)cc2)cc1 | 4.2% (inactive)
4 | CCOC(=O)C1=C(C)NC(=O)C(C(N)=O)C1c1ccccc1 (stereo not drawn) | -3.34% (inactive)
5 | O=C(NC1CC1)C1Nc2ccc(OC(F)(F)F)cc2C2C=CCC12 (stereo not drawn) | 29.6% (inactive)
6 | O=C(Nc1ccc2c(c1)nc1n2CCOC1)c1ccccc1 | -16.9% (inactive)
7 | COc1cccc(NC(=O)c2cccc(Cl)c2)c1 | -17.7% [at 12 µM] (inactive)
8 | O=C(Nc1nc2ccccc2[nH]1)c1cccc(Cl)c1 | -18.3% (inactive)
9 | COc1ccc2cc3cc(C(=O)N4CCCCC4C)oc3nc2c1 (stereo not drawn) | -0.02% (inactive)
10 | Cc1nn(Cc2ccccc2)c(Cl)c1C(=O)NCCc1ccccc1 | -3.92% (inactive)
11 | CCCn1cnc2cc(NC(=O)c3cccs3)ccc21 | -9.34% (inactive)
12 | O=c1c2ccccc2oc2cc(C#Cc3ccccn3)ccc12 | -1.68% (inactive)
13 | COc1cccc2oc3cc(C#Cc4ccccn4)ccc3c(=O)c12 | -8.47% (inactive)
14 | O=[N+]([O-])c1cc(Cl)ccc1-c1nc(-c2ccccc2)no1 | -7.06% (inactive)
15 | Fc1ccc(-c2cn3cc(C(F)(F)F)cc(Cl)c3n2)cc1 | 1.44% (inactive)
16 | O=C(CCCCn1c(=O)[nH]c2ccsc2c1=O)NCCc1ccccc1 | -18.2% (inactive)
17 | C[C@@H]1ON(C)[C@H]2C[C@H]3c4cc(-c5cc6ccccc6o5)ccc4CCN3C[C@@H]12 | -0.799% (inactive)
18 | Cc1occc1C(=O)N/N=C/c1ccc(OCc2ccccc2)cc1 | -26.3% [at 12 µM] (inactive)
19 | O=C(N/N=C/c1ccc2c(c1)OCO2)c1ccc(Br)o1 | -2.64% (inactive)
20 | O=C(NN=Cc1ccc2c(c1)OCO2)c1ccccc1 | -0.221% (inactive)
21 | COc1cccc(/C=N/NC(=O)c2ccoc2C)c1 | -16.8% (inactive)
22 | O=C(CSc1nnc(-c2ccncc2)o1)Nc1cc(F)ccc1F | -5.14% [at 12 µM] (inactive)
23 | CN(C)c1ccc(-c2ccccc2)nn1 | -12% (inactive)
24 | CCc1ccc(NCc2nc3ccccc3c(=O)[nH]2)cc1 | -3.06% (inactive)
25 | CCC(=O)NC1=C(Nc2ccc(N)cc2)C(=O)c2ccccc2C1=O | -24% (inactive)

Row | SMILES | activity change, negative = cytotoxicity
26 | COCC(=O)OCc1cc2cccc(C)c2[nH]c1=O | -13.6% (inactive)
27 | Cc1ccc(N2CC(C(=O)Nc3ccc4c(c3)OCCO4)CC2=O)cc1 (stereo not drawn) | -12.7% (inactive)
28 | Cc1cc(C(=O)NC2CCCCCCC2)ccc1[N+](=O)[O-] | -3.55% (inactive)
29 | O=C(CN1CCOCC1)Nc1ccc(C2CCCCC2)cc1 | 3.28% (inactive)
30 | COc1ccc2nc(-c3ccccc3)[nH]c2c1 | -28.6% (inactive)
31 | COc1ccc(/C=C/C(=O)c2ccccc2)c(OC)c1 | 4.41% (inactive)
32 | Cc1ccnc(NC(=O)c2ccc(S(=O)(=O)N3CCC(C)CC3)cc2)c1 | -2.07% (inactive)
33 | Cc1ccc(NC(=O)c2ccc(OCC3CCCO3)cc2)cc1Cl (stereo not drawn) | -31.3% (inactive)
34 | O=C(NC1=NCCS1)c1ccc(OCC2CCCO2)cc1 (stereo not drawn) | -9.45% (inactive)
35 | Cc1cc(NC(=O)c2ccc3nccnc3c2)ccc1Br | -12.6% (inactive)
36 | COc1cc(Cl)ccc1OCc1cc(C(=O)NC(C)Cc2cnccn2)no1 (stereo not drawn) | -13.1% (inactive)
37 | Cc1ccc(NC(=O)Nc2cccc(C)n2)c(C)c1 | -16.3% (inactive)
38 | Oc1cccc(Nc2nc(O)c(/C=C3\C=Nc4ccccc43)s2)c1 | -8.74% (inactive)
39 | COc1ccc(-c2csc(N(CC3CCCO3)C(=O)c3ccc(C)cc3)n2)cc1 (stereo not drawn) | -14.5% (inactive)
40 | CC(C)CN1CCC(=O)N(CCSc2ccccc2)CC1 | -0.298% (inactive)
41 | Clc1ccc(/C=N/Nc2ccccn2)cc1 | 3.24% [at 12 µM] (inactive)
42 | O=[N+]([O-])c1ccc(NN=Cc2ccc(O)cc2)nc1 | 2.51% (inactive)
43 | COc1ccc(N2CCN(c3ccc(NC(=O)/C=C\C(=O)O)cc3)CC2)cc1 | -5.11% (inactive)
44 | COC(=O)c1sc(-c2ccc(C(C)(C)C)cc2)cc1NC(=O)c1ccccc1C(=O)O | -0.287% (inactive)
45 | CC1CCC(C(C)C)C(=O)/C1=C/c1ccc(N)cc1 (stereo not drawn) | -13.4% (inactive)
46 | Cn1c(=NN=Cc2ccccc2OCCO)sc2ccccc21 | -17.3% (inactive)
47 | COc1ccc(-c2cn(Cc3ccc(C(N)=O)cc3)c(-c3ccncc3)n2)cc1 | -26.3% (inactive)
48 | COc1ncccc1-c1nnn(-c2ccccc2)n1 | -15.1% (inactive)
49 | COc1ncccc1-c1nnn(-c2ccc(C)cc2)n1 | -28.8% (inactive)
50 | CCCCn1c(SCC2CCCCO2)nc2cc(S(N)(=O)=O)ccc21 (stereo not drawn) | -22.6% (inactive)

Row | SMILES | activity change, negative = cytotoxicity
51 | O=C(Cn1nnc2ccccc21)c1ccc(Cl)cc1 | -7.73% (inactive)
52 | c1ccc(-n2ncc3c(NCCN4CCOCC4)ncnc32)cc1 | -15.4% (inactive)
53 | COc1ccccc1C(=O)Nc1nnc(SCC(=O)NCC2CCCO2)s1 (stereo not drawn) | -5.08% (inactive)
54 | Cn1c(=O)c(C(=O)NCC2CCCO2)c(O)c2ccccc21 (stereo not drawn) | -4.84% (inactive)
55 | CC1(c2ccccn2)Nc2ccccc2-c2nc3ccccc3n21 (stereo not drawn) | -6.75% (inactive)
56 | NC(=O)c1ccccc1NC(=O)/C=C/c1ccccc1 | 14% (inactive)
57 | Cc1cccc(Cc2cnc(NC(=O)c3ccc(C)o3)s2)c1 | -22.4% (inactive)
58 | O=C(Nc1nccs1)c1ccc(-c2ccc(F)cc2)o1 | -7.12% (inactive)
59 | Cc1ccc(C(=O)Nc2nc3c(s2)CCCC3)o1 | -19.8% (inactive)
60 | COC(=O)c1c(NC(=O)c2ccc(C)o2)sc2c1CCCCC2 | 19.4% (inactive)
61 | CCCCN(C(=O)Cc1cccs1)c1nnc(-c2cccnc2)s1 | 1.27% (inactive)
62 | O=C(NCCc1ccc(Cl)cc1)c1ccc2c(c1)OCO2 | -4.91% (inactive)
63 | Cc1cccc(OCC(=O)Nc2nccs2)c1C | -2.78% (inactive)
64 | CC(C)(C)NC(=O)Nc1ccc(Br)cc1 | -21.4% (inactive)
65 | O=C1c2ccncc2C(=O)N1CNc1ccc(Cl)cc1 | -11.6% (inactive)
66 | O=C(Cc1nc2ccccc2[nH]c1=O)c1ccc(Cl)cc1 | 15.3% (inactive)
67 | O=C(O)c1ccc(/C=C(\c2nc3ccccc3[nH]2)c2nc3ccccc3s2)cc1 | 12.7% (inactive)
68 | CCc1cc(C(=O)COc2ccc(F)cc2)c(O)cc1O | -6.69% (inactive)
69 | CN(C)c1ccnc2sc(C(=O)c3ccccc3)c(N)c12 | -10.8% (inactive)
70 | CC1(C)Cc2c(c(N3CCOCC3)nc3sc(C(=O)Nc4ccccc4)c(N)c23)CO1 | -10.1% (inactive)
71 | CCCCN1CCc2c([nH]c3ccc(C)cc23)C1=O | -7.17% (inactive)
72 | O=C1CCC(c2ccccc2)c2ccccc21 (stereo not drawn) | -5.58% (inactive)
73 | Cn1ccc(NC(=O)c2ccc(Cl)cc2Cl)n1 | 9.45% (inactive)
74 | O=C(Nc1ccc2ccccc2c1)c1ccc(Cl)cc1Cl | -13% (inactive)
75 | O=C(NCCO)c1ccc2c3n(nc2c1)-c1ccc(Cl)cc1CO3 | -13.4% (inactive)

Row | SMILES | activity change, negative = cytotoxicity
76 | CN(C)CCN1C(=O)C(=O)/C(=C(/O)c2ccc3c(c2)OCCO3)C1c1ccccn1 (stereo not drawn) | -7.51% (inactive)
77 | COc1cccc(/C=C/C(=O)NNC(=O)c2ccccc2)c1OC | -12.3% (inactive)
78 | CSc1nc(Cl)cc(Nc2ccc(O)cc2)n1 | -0.166% (inactive)
79 | Cc1cccc(NC(=O)c2c(O)c3ccccc3[nH]c2=O)c1 | -15.7% (inactive)
80 | Cc1cccc(C(=O)OCC(=O)c2c(C)[nH]c3ccccc23)c1O | 0.746% (inactive)
81 | Nn1c(SCc2c(F)cccc2F)nnc1-c1ccccn1 | -0.861% (inactive)
82 | CCC(=O)Nc1ccc(NC(=O)c2ccco2)c(OC)c1 | 67.7% (inactive)
83 | O=C(Nc1ccc(NC(=O)c2cccs2)cc1Cl)c1ccco1 | 12.9% (inactive)
84 | Cc1cccc(NC(=O)c2ccccn2)c1C | 5.79% (inactive)
85 | CC1(O)C(c2ccccc2)=Nc2ccccc21 (stereo not drawn) | -24.2% (inactive)
86 | O=C(c1cc(COc2c(F)cccc2F)on1)N1C[C@H]2CC[C@H]1C2 | -1.5% (inactive)
87 | CC(C)c1ccc(-n2nc3ccc(N)cc3n2)cc1 | -17.6% (inactive)
88 | Cc1ccc(-n2nc3ccc(N)cc3n2)cc1C | -0.701% (inactive)
89 | CC(=O)c1ccc2c(c1)Cc1cc(C(C)=O)ccc1-2 | -12.1% (inactive)
90 | CC1CCc2sc(C(=O)NC3CCCCC3)cc2C1 (stereo not drawn) | -10.7% (inactive)
91 | C(=C\c1ccccc1)/C=N/Nc1nc2ccccc2[nH]1 | -9.79% (inactive)
92 | C=CCn1cc(/C=N/Nc2nc3ccccc3[nH]2)c2ccccc21 | -43.7% (inactive)
93 | Fc1ccccc1-c1ccc(/C=N/Nc2nc3ccccc3[nH]2)o1 | -16.3% (inactive)
94 | Cc1ccsc1/C=N/Nc1nc2ccccc2[nH]1 | -6.65% (inactive)
95 | Cc1ccc(/C=N/Nc2nc3ccccc3[nH]2)s1 | -17.2% (inactive)
96 | Clc1nc2ccccc2cc1/C=N/Nc1nc2ccccc2[nH]1 | -7.1% (inactive)
97 | C(=N\Nc1nc2ccccc2[nH]1)/c1ccc2c(c1)OCCO2 | -13.2% [at 12 µM] (inactive)
98 | C(=N\Nc1nc2ccccc2[nH]1)/c1cccs1 | 1.51% (inactive)
99 | O=C(COC(=O)CC1CCCC1)Nc1cc2c(cc1Cl)C(=O)c1ccccc1C2=O | -25.4% (inactive)
100 | O=C(O)CC1=C(Nc2ccccc2)C(=O)N(c2ccccc2)C1c1ccc(Br)cc1 (stereo not drawn) | 21.9% (inactive)

Row | SMILES | activity change, negative = cytotoxicity
101 | COC(=O)C(C)N1C(=O)S/C(=C/c2cc(C)n(-c3ccccn3)c2C)C1=O (stereo not drawn) | -4.21% (inactive)
102 | Cc1cccc(-n2ncc3c(NCCCO)ncnc32)c1 | 4.41% (inactive)
103 | O=C(CCNC(=O)c1ccc(Br)cc1)Nc1ccc(S(=O)(=O)N2CCOCC2)cc1 | -8.39% (inactive)
104 | C=CCc1c(C)nc2cc(-c3ccccc3)[nH]n2c1=O | -7.02% (inactive)
105 | Cc1ccc2oc(C(=O)N(C)Cc3ccon3)c(C)c2c1 | -6.74% (inactive)
106 | C(/C=C/c1ccccn1)=C\c1ccccc1 | -22.6% (inactive)
107 | COc1ccc2cc3cc(C(=O)N4CCCC(C)C4)oc3nc2c1 (stereo not drawn) | -14% (inactive)
108 | Cn1c(NC(=O)c2ccccc2F)c(-c2cccs2)c(=O)c2ccccc21 | -4.75% (inactive)
109 | COc1ccc(N=NC2=C(O)CC(C)(C)CC2=O)cc1 | -13.4% (inactive)
110 | Cc1cc2nn(-c3ccccc3)nc2cc1NC(=O)c1cccs1 | -10.6% (inactive)
111 | CCC(=O)Nc1cc(C(=O)OCC(=O)c2ccccc2Cl)ccc1C | -11.1% (inactive)
112 | CCC(=O)Nc1ccc2nn(-c3ccc(F)cc3)nc2c1 | -11.6% (inactive)
113 | CC(=O)Nc1cccc(-n2nnc(SCC(=O)c3ccccc3)n2)c1 | -12.8% (inactive)
114 | CCCC(=O)Nc1ccc2oc(-c3cccnc3)nc2c1 | -9.19% (inactive)
115 | Cc1ccc(NC(=O)Nc2cccc(C)n2)cc1 | -7.97% [at 6 µM] (inactive)
116 | O=C(CC(=O)c1ccccc1)Nc1ccccc1 | 0.16% (inactive)
117 | CC(=O)Nc1cccc(NC(=O)CCCC(=O)O)c1 | -2.64% (inactive)
118 | O=C(Nc1cc(F)c(Br)cc1F)c1ccc(Cl)cc1 | 4.77% (inactive)
119 | Cc1cnc(NC(=O)c2ccc3ncsc3c2)s1 | -12.4% (inactive)
120 | NC(=O)Cc1c[nH]c2cccc(O)c12 | -2.19% (inactive)
121 | CCn1c(O)c(C#N)c(C)cc1=O | 20.8% (inactive)
122 | c1csc(-c2nc(N3CCCCC3)no2)c1 | -5.95% (inactive)
123 | O=C(Nc1ccc(F)cc1F)c1csc(-c2cccs2)n1 | -6.08% (inactive)
